In PubChem BioAssay AID694 (Emory University Molecular Libraries Screening Center, 2007) one finds inhibition data, which are given here for 42 compounds.

Hit rate of the full screen: of about 1,300 compounds, about 25 (2%) were called active. No rule for the calls is given here. This excerpt belongs to a sample that is enriched for actives.

This assay deals with Estrogen receptor (Homo sapiens) (UniProt P03372). The assay is described as follows: blockers of coactivator recruitment to ERα – biochemical, LOPAC library, TR-FRET, primary screen (AID 694).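 Also: receptor was agonist-bound with estradiol present during the assay.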 To be noted: TR-FRET ERalpha-coactivator peptide binding, stronger effect = higher value. (In general: Time-resolved FRET reads energy transfer from a long-lived donor to a nearby acceptor.)
Sequence of Estrogen receptor (Homo sapiens) (P03372 whole entry, looked up): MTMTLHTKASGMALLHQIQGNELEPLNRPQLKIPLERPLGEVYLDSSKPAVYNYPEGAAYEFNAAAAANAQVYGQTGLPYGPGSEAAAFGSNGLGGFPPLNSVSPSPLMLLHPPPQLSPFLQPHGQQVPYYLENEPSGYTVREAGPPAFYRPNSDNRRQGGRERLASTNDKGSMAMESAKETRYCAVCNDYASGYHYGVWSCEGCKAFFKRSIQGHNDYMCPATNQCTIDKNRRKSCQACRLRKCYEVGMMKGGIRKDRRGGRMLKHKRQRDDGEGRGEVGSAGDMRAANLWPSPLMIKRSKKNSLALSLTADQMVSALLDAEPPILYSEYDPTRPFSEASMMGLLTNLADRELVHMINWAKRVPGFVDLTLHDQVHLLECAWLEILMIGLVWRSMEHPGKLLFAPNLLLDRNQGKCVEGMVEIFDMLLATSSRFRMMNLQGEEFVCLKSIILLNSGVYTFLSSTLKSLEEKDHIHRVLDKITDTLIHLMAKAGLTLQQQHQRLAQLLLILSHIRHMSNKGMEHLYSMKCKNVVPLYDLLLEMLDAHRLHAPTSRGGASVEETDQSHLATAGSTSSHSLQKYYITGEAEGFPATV

By inhibition is commonly meant the change of the read-out against control, counted positive when it falls. With `Cc1cccc(C)c1NC(=O)C[N+](C)(C)C`, the inhibition runs as follows: (at 45 µM) 0.37% (inactive); (inhibition, at 15 µM) -1.43%.

As to `CCCn1c(=O)c2c(ncn2C)n(CCC)c1=O`, the inhibition by setting is: (at 45 µM) 5.51% (inactive); (inhibition, at 15 µM) -1.66%.

Regarding `C=CCN1CCc2c(cc(O)c(O)c2Br)[C@@H](c2ccccc2)C1`, the inhibition is 2.69% (inactive) (at 45 µM) and 6.75% (inhibition, at 15 µM).

As for `Cc1nc(N=Nc2ccc(S(=O)(=O)O)cc2S(=O)(=O)O)c(COP(=O)(O)O)c(C=O)c1O`, the inhibition was -1.62% (inactive) (at 45 µM) and 2.87% (inhibition, at 15 µM).

Consider `CCCn1c(=O)c2[nH]c(-c3ccc(OCC(=O)Nc4ccc(C#N)cc4)cc3)nc2n(CCC)c1=O`, for which the inhibition by setting is: (at 45 µM) 46.8% (inactive); (inhibition, at 15 µM) 8.2%.

On to `CN1CCc2c(cc(O)c(O)c2Cl)C(c2cccc(Cl)c2)C1` (centres undefined), for which the inhibition (at 45 µM) is 7.51% (inactive) and the inhibition (inhibition, at 15 µM) is 4.56%.

As for `NS(=O)(=O)c1cccc2c1c([N+](=O)[O-])cc1nc(O)c(O)nc12`, the inhibition (at 45 µM) was -0.73% (inactive) and the inhibition (inhibition, at 15 µM) came to -5.25%.

For `N#CC(Cc1ccc(O)c(O)c1)C(=O)N1CCc2ccccc21` (centres undefined), the inhibition reads like this: (at 45 µM) 4.21% (inactive); (inhibition, at 15 µM) -5.26%.

For `COc1cc(C(=O)OCCCN2CCCN(CCCOC(=O)c3cc(OC)c(OC)c(OC)c3)CC2)cc(OC)c1OC`, the inhibition was -2.88% (inactive) (at 45 µM) and -1.75% (inhibition, at 15 µM).

Take `NCCCCNS(=O)(=O)c1cccc2c(Cl)cccc12`: the inhibition is -24.3% (inactive) (at 45 µM) and 2.07% (inhibition, at 15 µM).

Consider `Cn1cc(C(F)(F)F)nc1-c1ccc(OCC(O)CNCCOc2ccc(O)c(C(N)=O)c2)cc1` (centres undefined), for which the inhibition by setting is: (at 45 µM) -4.07% (inactive); (inhibition, at 15 µM) -6.05%.

Consider `CC(C)(C)c1ccc(S(=O)(=O)/C=C/C#N)cc1`, for which the inhibition (at 45 µM) was -4.31% (inactive) and the inhibition (inhibition, at 15 µM) was -2.91%.

For the compound `N=C(N)SCCc1cccc(CCSC(=N)N)c1`, the inhibition (at 45 µM) is -4.03% (inactive) and the inhibition (inhibition, at 15 µM) amounted to -3.18%.

Consider `O=C(Nc1cc(C(=O)Nc2ccc(S(=O)(=O)O)cc2S(=O)(=O)O)cc(C(=O)Nc2ccc(S(=O)(=O)O)cc2S(=O)(=O)O)c1)Nc1cc(C(=O)Nc2ccc(S(=O)(=O)O)cc2S(=O)(=O)O)cc(C(=O)Nc2ccc(S(=O)(=O)O)cc2S(=O)(=O)O)c1`, for which the inhibition runs as follows: (at 45 µM) 22.9% (inactive); (inhibition, at 15 µM) 17.2%.

Regarding `C[C@@H](CN1CCC(Cc2ccccc2)CC1)[C@@H](O)c1ccc(O)cc1`, the inhibition is -2% (inactive) (at 45 µM) and 1.32% (inhibition, at 15 µM).

Consider `Nc1ccc(N2C(=O)c3ccccc3C2=O)c(Cl)c1`, for which the inhibition is -4.66% (inactive) (at 45 µM) and -3.36% (inhibition, at 15 µM).

As for `O=Nc1ccc2oc(=O)ccc2c1`, the inhibition (at 45 µM) was 0.4% (inactive) and the inhibition (inhibition, at 15 µM) turned out to be 0.59%.

For the compound `NC(=NCCC[C@H](N)C(=O)O)NO`, the inhibition was 3.2% (inactive) (at 45 µM) and 2.74% (inhibition, at 15 µM).

For `Oc1ccc(O)cc1`, the inhibition runs as follows: (at 45 µM) 0.27% (inactive); (inhibition, at 15 µM) -2.06%.

In the case of `C/C=C1\C(=O)CC2C3CCC4=CC(=O)CC[C@]4(C)C3CC[C@]12C` (some centres undefined), the inhibition was -2.62% (inactive) (at 45 µM) and -5.45% (inhibition, at 15 µM).

For `NC(N)=NCCC[C@H](N)C(=O)O`, the inhibition is, setting by setting: (at 45 µM) -2.21% (inactive); (inhibition, at 15 µM) -4%.

In the case of `COc1cc(/C=C(\C#N)C(=O)c2ccc(O)c(O)c2)cc(I)c1O`, the inhibition is 28.7% (inactive) (at 45 µM) and 13.7% (inhibition, at 15 µM).

With `CN[C@H](CC(=O)O)C(=O)O`, the inhibition is -0.69% (inactive) (at 45 µM) and -0.99% (inhibition, at 15 µM).

Regarding `O=C(O)Cc1ccc(O)c(O)c1`, the inhibition reads like this: (at 45 µM) 13.3% (inactive); (inhibition, at 15 µM) 9.47%.

With `Cc1cccc(/C=C/c2ccccc2)n1`, the inhibition reads like this: (at 45 µM) 4.39% (inactive); (inhibition, at 15 µM) 12.3%.

For `C=Cc1c(C)c2cc3[nH]c(cc4nc(cc5nc(cc1[nH]2)C(C)=C5CCC(=O)O)C(CCC(=O)O)=C4C)c(C)c3C=C`, the inhibition was 93.6% [fluorescence artefact?] (active) (at 45 µM) and 73.7% (inhibition, at 15 µM).

As for `NCCCS(=O)(=O)O`, the inhibition (at 45 µM) was -5.28% (inactive) and the inhibition (inhibition, at 15 µM) came to -0.89%.

For `O=S(=O)(c1cccc2c(I)cccc12)N1CCCNCC1`, the inhibition is 21.6% (inactive) (at 45 µM) and 3.12% (inhibition, at 15 µM).

Consider `COc1cc(C(O)C(=O)O)ccc1O` (centres undefined), for which the inhibition reads like this: (at 45 µM) -7.3% (inactive); (inhibition, at 15 µM) 0.57%.

`CCN1/C(=C/C(C)=O)Sc2ccc(OC)cc21`: the inhibition (at 45 µM) was 0.62% (inactive) and the inhibition (inhibition, at 15 µM) is -1.25%.

Consider `CCOC(=O)Nc1ccc(NCc2ccc(F)cc2)nc1N`, for which the inhibition was -2.33% (inactive) (at 45 µM) and -0.39% (inhibition, at 15 µM).

In the case of `CC(=O)SCC[N+](C)(C)C`, the inhibition runs as follows: (at 45 µM) 0.72% (inactive); (inhibition, at 15 µM) -4.29%.

Consider `O=c1c2ccccc2nc2n1CCc1c-2[nH]c2ccccc12`, for which the inhibition by setting is: (at 45 µM) 2.93% (inactive); (inhibition, at 15 µM) 1.11%.

Take `CCOC(=O)c1cnc2c(cnn2CC)c1NN=C(C)C`: the inhibition is 1.01% (inactive) (at 45 µM) and -4.69% (inhibition, at 15 µM).

As to `CC(CCc1ccc(O)cc1)NCCc1ccc(O)c(O)c1` (centres undefined), the inhibition runs as follows: (at 45 µM) -5.5% (inactive); (inhibition, at 15 µM) 1.1%.

With `N=c1c[n+](N2CCOCC2)[n-]o1`, the inhibition (at 45 µM) is 3.79% (inactive) and the inhibition (inhibition, at 15 µM) is 4.24%.

For `C[C@@H](NC(=O)/C(C#N)=C/c1ccc(O)c(O)c1)c1ccccc1`, the inhibition (at 45 µM) was 2.49% (inactive) and the inhibition (inhibition, at 15 µM) is 3.07%.

`NC(CCCP(=O)(O)O)C(=O)O` (centres undefined): the inhibition by setting is: (at 45 µM) -8.81% (inactive); (inhibition, at 15 µM) -3.89%.

In the case of `Nc1nc2c(ncn2COC(CO)CO)c(=O)[nH]1`, the inhibition by setting is: (at 45 µM) -3.37% (inactive); (inhibition, at 15 µM) -1.7%.

In the case of `OC[C@H]1O[C@@H](n2cnc3c(NC4CCCCC4)ncnc32)[C@H](O)[C@@H]1O`, the inhibition is, setting by setting: (at 45 µM) -1.41% (inactive); (inhibition, at 15 µM) -1.34%.

On to `COc1cc(=O)n(C)c2c(OCC(O)C(C)(C)O)cccc12` (centres undefined), for which the inhibition was -4.43% (inactive) (at 45 µM) and 3.61% (inhibition, at 15 µM).

On to `NC(=O)c1cccc(N)c1`, for which the inhibition was -6.67% (inactive) (at 45 µM) and 0.5% (inhibition, at 15 µM).
